Experiment [1] deals with Vero E6 infected with SARS-CoV-2. Kind of experiment: morphology score (similarity to uninfected cells); higher = more like uninfected cells. The following applies: 24 h.
Experiment [2] has the same test system. Kind of experiment: SARS-CoV-2 infection rate relative to infected DMSO; higher = more infection, active = 60 or less. The following applies: 24 h.

With `CC(C)C[C@@H](C(=O)N[C@H](C(=O)OC1CCCC1)c1ccccc1)[C@H](O)C(=O)NO` [tosedostat] (10 µM), the morphology score in experiment [1] is 0.243. The SARS-CoV-2 infection rate in experiment [2] was 97% (inactive).

Consider `CS(=O)(=O)c1ccc([C@@H](O)[C@@H](CF)NC(=O)C(Cl)Cl)cc1` [florfenicol] (10 µM), for which the morphology score in experiment [1] was -0.00265. The SARS-CoV-2 infection rate in experiment [2] was 96.5% (inactive).

`C=C1CC[C@@]2(O)[C@H]3Cc4ccc(O)c5c4[C@@]2(CCN3CC2CC2)[C@H]1O5` [nalmefene] (10 µM): the morphology score in experiment [1] is -0.0409. For the same compound, the SARS-CoV-2 infection rate in experiment [2] is 112% (inactive).

`c1cc(-c2sc(-c3ccncc3)c(-c3ccncc3)c2-c2ccncc2)ccn1` (10 µM) came in with a morphology score in experiment [1] of 0.0438. For the same compound, the SARS-CoV-2 infection rate in experiment [2] is 93% (inactive).

`OCCN1CCN(CCCN2c3ccccc3C=Cc3ccccc32)CC1` [opipramol] (10 µM): the morphology score in experiment [1] amounted to 0.237. Besides, the SARS-CoV-2 infection rate in experiment [2] was 102% (inactive).

`OC[C@H]1O[C@@H](Oc2cc(O)cc(/C=C/c3ccc(O)cc3)c2)[C@H](O)[C@@H](O)[C@@H]1O` [polydatin] (10 µM): the morphology score in experiment [1] amounted to 0.0104. Also, in experiment [2], the SARS-CoV-2 infection rate was 104% (inactive).

In turn, `Cn1nnc(-c2ccc(-c3ccc(N4C[C@H](CO)OC4=O)cc3F)cn2)n1` [tedizolid] (10 µM) had a morphology score in experiment [1] of 0.127. The SARS-CoV-2 infection rate in experiment [2] was 100% (inactive).

In turn, `CCCC(=O)OCOC(=O)C1=C(C)NC(C)=C(C(=O)OC)C1c1cccc(Cl)c1Cl` (stereo unspecified) [cleviprex] (10 µM) had a morphology score in experiment [1] of 0.0656. Also, the SARS-CoV-2 infection rate in experiment [2] was 102% (inactive).

In the case of `C[N@+]1(CC2CC2)CC[C@]23c4c5ccc(O)c4O[C@H]2C(=O)CC[C@@]3(O)[C@H]1C5` [methylnaltrexone] (10 µM), the morphology score in experiment [1] is -0.0178. Moreover, the SARS-CoV-2 infection rate in experiment [2] was 118% (inactive).

`CSc1nc(NC2CCCC2)c([N+](=O)[O-])c(NC2CCCC2)n1` (10 µM) returned a morphology score in experiment [1] of 0.349. For the same compound, the SARS-CoV-2 infection rate in experiment [2] was 88% (inactive).

Turning to `COc1cccc(C(=O)CCN[C@@H](C)[C@H](O)c2ccccc2)c1` [oxyfedrine] (10 µM), the morphology score in experiment [1] was found to be 0.217. Moreover, the SARS-CoV-2 infection rate in experiment [2] is 102% (inactive).

As for `COc1ccc(C(=O)/C(Cc2cc(OC)c(OC)c(OC)c2)=C(\C(=O)O)c2ccc3c(c2)OCO3)cc1` (10 µM), the morphology score in experiment [1] was determined as 0.489. The SARS-CoV-2 infection rate in experiment [2] was 69% (inactive).

With `CN[C@@H]1[C@@H](O[C@H]2O[C@H](CO)[C@@H](N)[C@H](O)[C@H]2O)O[C@H]2C[C@@H](N)[C@@H](O[C@H]3[C@H](O)[C@@H](O)[C@H](N)C[C@@H]3N)O[C@@H]2[C@@H]1O` [apramycin] (10 µM), the morphology score in experiment [1] turned out to be 0.0655. Besides, the SARS-CoV-2 infection rate in experiment [2] was 98% (inactive).

Take `CN(C)CC(=O)Nc1ccc2[nH]c(=O)c3ccccc3c2c1` (10 µM): the morphology score in experiment [1] came to 0.202. The SARS-CoV-2 infection rate in experiment [2] was 92.5% (inactive).

In turn, `CC(C)(C)c1ccc(S(=O)(=O)/C=C/C#N)cc1` (0.833333 µM) returned a morphology score in experiment [1] of 0.173. In addition, the SARS-CoV-2 infection rate in experiment [2] was 89.5% (inactive).

Take `Cc1cc(C)c(Nc2ccnc(Nc3ccc(C#N)cc3)n2)c(C)c1` [dapivirine] (0.833333 µM): the morphology score in experiment [1] is 0.07. For the same compound, the SARS-CoV-2 infection rate in experiment [2] was 114% (inactive).

`O=C(O)COc1cccc(-c2ocnc2-c2nc(-c3ccccc3)c(-c3ccccc3)o2)c1` (10 µM): the morphology score in experiment [1] was found to be 0.194. Besides, the SARS-CoV-2 infection rate in experiment [2] was 102% (inactive).

In turn, `CN1CCN(C(=O)C2C(C(=O)O)[C@H]3CC[C@@H]2O3)CC1` (stereo partly specified) (10 µM) displayed a morphology score in experiment [1] of 0.0648. For the same compound, the SARS-CoV-2 infection rate in experiment [2] was 110% (inactive).

In the case of `Cn1cc(C2=C(c3cn(C4CCN(Cc5ccccn5)CC4)c4ccccc34)C(=O)NC2=O)c2ccccc21` [enzastaurin] (10 µM), the morphology score in experiment [1] was -0.0103. In experiment [2], the SARS-CoV-2 infection rate is 112% (inactive).

In experiment [1], `COc1ccc(C(CN(C)C)C2(O)CCCCC2)cc1` (stereo unspecified) [venlafaxine] (10 µM) showed a morphology score of 0.00722. Further, the SARS-CoV-2 infection rate in experiment [2] was 110% (inactive).

On to `Cc1sc(C)c2c1CCC=C2c1c[nH]cn1` (10 µM), for which the morphology score in experiment [1] amounted to 0.165. In addition, in experiment [2], the SARS-CoV-2 infection rate is 94% (inactive).

`CC1(C)Oc2ccc(C#N)cc2[C@H](N(Cc2ncc[nH]2)c2ccc(Cl)cc2)[C@H]1O` (10 µM) gave a morphology score in experiment [1] of 0.455. For the same compound, the SARS-CoV-2 infection rate in experiment [2] was 81% (inactive).

In experiment [1], `CO/N=C1\CN(c2nc3c(cc2F)c(=O)c(C(=O)O)cn3C2CC2)CC1CN` (stereo unspecified) [gemifloxacin] (10 µM) had a morphology score of 0.163. The SARS-CoV-2 infection rate in experiment [2] was 91.5% (inactive).

In the case of `CC1=C(C(=O)Nc2cc3cn[nH]c3cc2F)C(c2ccc(C(F)(F)F)cc2)CC(=O)N1` (stereo unspecified) (10 µM), in experiment [1], the morphology score was 0.426. The SARS-CoV-2 infection rate in experiment [2] is 99% (inactive).

For `CC(C)(C)/[N+]([O-])=C/c1ccc(S(=O)(=O)O)cc1S(=O)(=O)O` (10 µM), the morphology score in experiment [1] was determined as 0.00191. In addition, the SARS-CoV-2 infection rate in experiment [2] was 114% (inactive).

For `O=C(NCCS(=O)(=O)c1ccc(C(F)(F)F)cn1)c1ccc(Cl)cc1` (10 µM), the morphology score in experiment [1] amounted to 0.178. For the same compound, the SARS-CoV-2 infection rate in experiment [2] is 99% (inactive).

As to `CN(C)CCCC1(c2ccc(F)cc2)OCc2cc(C#N)ccc21` (stereo unspecified) [citalopram] (10 µM), in experiment [1], the morphology score is -0.167. In experiment [2], the SARS-CoV-2 infection rate was 107% (inactive).

Turning to `Cc1cccc(-c2[nH]c(CNc3ccccc3F)nc2-c2ccc3ncnn3c2)n1` (10 µM), the morphology score in experiment [1] came to 0.295. For the same compound, in experiment [2], the SARS-CoV-2 infection rate is 109% (inactive).

Values taken from the supplement of paper PMC13380429.
